Of roughly 7,900 targets only a part is listed; those with a hit were picked by preference. About 0.6% of all pairs of compound and target were hits. Unmarked numbers belong to inactive results.
How the values were obtained:
Test in all cases: log2 fold change, soluble protein after heating vs DMSO (PISA); higher = thermal stabilisation; K562 cells, 10 uM, 30 min; active = over 0.2 and 3.5 SD of the protein, either way, in both replicates (recomputed)
[1] = compound: COC1=CC=C(C=C1)CN2C=CC3=C2C=C(C=C3)C(=O)NO
Summary of the method: (§1)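 K562 cells at 2×10^6 cells/mL were treated for 30 min with 10 μM compound, and aliquots were heated for 3 min over 48°C-58°C before pooling. Extraction used PBS with 0.5% NP-40 at 4°C, and soluble protein was the supernatant after 21,000xg for 90 min, measured by TMTpro 16plex LC-MS/MS with channel sums equalised. Thermal stability values, relative to control samples and from duplicates, are log2 fold changes.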

filanesib = compound: CON(C)C(=O)N1N=C(c2cc(F)ccc2F)S[C@@]1(CCCN)c1ccccc1 [filanesib]
Summary of the method: as §1

zotarolimus = compound: CO[C@H]1C[C@@H]2CC[C@@H](C)[C@@](O)(O2)C(=O)C(=O)N2CCCC[C@H]2C(=O)O[C@H]([C@H](C)C[C@@H]2CC[C@H](n3cnnn3)[C@H](OC)C2)CC(=O)[C@H](C)/C=C(\C)[C@@H](O)[C@@H](OC)C(=O)[C@H](C)C[C@H](C)/C=C/C=C/C=C/1C [zotarolimus]
Summary of the method: as §1

idasanutlin = compound: COc1cc(C(=O)O)ccc1NC(=O)[C@@H]1N[C@@H](CC(C)(C)C)[C@](C#N)(c2ccc(Cl)cc2F)[C@H]1c1cccc(Cl)c1F [idasanutlin]
Summary of the method: as §1

alisertib = compound: COc1cc(Nc2ncc3c(n2)-c2ccc(Cl)cc2C(c2c(F)cccc2OC)=NC3)ccc1C(=O)O [alisertib]
Summary of the method: as §1

[2] = compound: COc1cc2nc(-c3cc(F)ccc3O)nc(N[C@@H]3CNC[C@H]3C(C)(C)O)c2cc1OC
Summary of the method: as §1

gefitinib = compound: COc1cc2ncnc(Nc3ccc(F)c(Cl)c3)c2cc1OCCCN1CCOCC1 [gefitinib]
Summary of the method: as §1

[3] = compound: COc1cccc2cc(-c3nc([C@H]4CC[C@H](C(=O)O)CC4)n4ncnc(N)c34)[nH]c12
Summary of the method: as §1

lapatinib = compound: CS(=O)(=O)CCNCc1ccc(-c2ccc3ncnc(Nc4ccc(OCc5cccc(F)c5)c(Cl)c4)c3c2)o1 [lapatinib]
Summary of the method: as §1

pictilisib = compound: CS(=O)(=O)N1CCN(Cc2cc3nc(-c4cccc5[nH]ncc45)nc(N4CCOCC4)c3s2)CC1 [pictilisib]
Summary of the method: as §1

[4] = compound: CS(=O)(=O)c1ccc(-c2cnc(N)c(C(=O)Nc3ccccc3)n2)cc1
Summary of the method: as §1

crizotinib = compound: C[C@@H](Oc1cc(-c2cnn(C3CCNCC3)c2)cnc1N)c1c(Cl)ccc(F)c1Cl [crizotinib]
Summary of the method: as §1

[5] = compound: C[C@@H]1COCCN1C2=NC(=NC(=C2)C3(CC3)S(=O)(=O)C)C4=C5C=CNC5=CC=C4
Summary of the method: as §1

[6] = compound: C[C@H](C1=CC=C(C=C1)C(=O)NC2=C3C=CNC3=NC=C2)N
Summary of the method: as §1

duvelisib = compound: C[C@H](Nc1ncnc2nc[nH]c12)c1cc2cccc(Cl)c2c(=O)n1-c1ccccc1 [duvelisib]
Summary of the method: as §1

gandotinib = compound: Cc1cc(Nc2cc(CN3CCOCC3)c3nc(C)c(Cc4ccc(Cl)cc4F)n3n2)n[nH]1 [gandotinib]
Summary of the method: as §1

tozasertib = compound: Cc1cc(Nc2cc(N3CCN(C)CC3)nc(Sc3ccc(NC(=O)C4CC4)cc3)n2)n[nH]1 [tozasertib]
Summary of the method: as §1

[7] = compound: Cc1cc(SCc2sc(-c3ccc(C(F)(F)F)cc3)nc2C)ccc1OCC(=O)O
Summary of the method: as §1

doramapimod = compound: Cc1ccc(-n2nc(C(C)(C)C)cc2NC(=O)Nc2ccc(OCCN3CCOCC3)c3ccccc23)cc1 [doramapimod]
Summary of the method: as §1

ispinesib = compound: Cc1ccc(C(=O)N(CCCN)[C@@H](c2nc3cc(Cl)ccc3c(=O)n2Cc2ccccc2)C(C)C)cc1 [ispinesib]
Summary of the method: as §1

UniProt P30519, sequence (P30519 whole entry, looked up): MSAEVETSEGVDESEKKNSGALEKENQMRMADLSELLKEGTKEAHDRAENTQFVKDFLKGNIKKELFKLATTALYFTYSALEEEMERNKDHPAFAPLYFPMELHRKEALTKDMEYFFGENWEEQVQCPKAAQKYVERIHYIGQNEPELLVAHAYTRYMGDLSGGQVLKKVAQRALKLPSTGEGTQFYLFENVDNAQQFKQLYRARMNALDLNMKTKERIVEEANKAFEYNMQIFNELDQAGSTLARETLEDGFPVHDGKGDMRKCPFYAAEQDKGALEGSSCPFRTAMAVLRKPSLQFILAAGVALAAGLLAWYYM
UniProt Q53GQ0, sequence (Q53GQ0 whole entry, looked up): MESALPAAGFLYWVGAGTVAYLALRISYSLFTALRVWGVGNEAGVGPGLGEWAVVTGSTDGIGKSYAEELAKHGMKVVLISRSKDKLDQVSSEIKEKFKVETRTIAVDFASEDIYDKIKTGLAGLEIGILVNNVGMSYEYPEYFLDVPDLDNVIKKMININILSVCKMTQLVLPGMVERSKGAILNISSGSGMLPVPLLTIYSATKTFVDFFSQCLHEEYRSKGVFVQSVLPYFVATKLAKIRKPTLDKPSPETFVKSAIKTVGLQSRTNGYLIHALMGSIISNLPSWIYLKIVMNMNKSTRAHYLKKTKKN
UniProt Q8N9F7, sequence (Q8N9F7 whole entry, looked up): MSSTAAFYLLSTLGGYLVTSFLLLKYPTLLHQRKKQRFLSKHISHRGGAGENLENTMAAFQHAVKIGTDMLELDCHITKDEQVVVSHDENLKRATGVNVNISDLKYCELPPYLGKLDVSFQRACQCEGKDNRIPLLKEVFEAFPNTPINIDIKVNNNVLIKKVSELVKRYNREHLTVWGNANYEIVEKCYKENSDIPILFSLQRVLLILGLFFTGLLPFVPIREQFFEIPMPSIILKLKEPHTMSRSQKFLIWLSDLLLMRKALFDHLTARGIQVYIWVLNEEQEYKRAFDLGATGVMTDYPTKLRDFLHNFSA
UniProt P54803, sequence (P54803 whole entry, looked up): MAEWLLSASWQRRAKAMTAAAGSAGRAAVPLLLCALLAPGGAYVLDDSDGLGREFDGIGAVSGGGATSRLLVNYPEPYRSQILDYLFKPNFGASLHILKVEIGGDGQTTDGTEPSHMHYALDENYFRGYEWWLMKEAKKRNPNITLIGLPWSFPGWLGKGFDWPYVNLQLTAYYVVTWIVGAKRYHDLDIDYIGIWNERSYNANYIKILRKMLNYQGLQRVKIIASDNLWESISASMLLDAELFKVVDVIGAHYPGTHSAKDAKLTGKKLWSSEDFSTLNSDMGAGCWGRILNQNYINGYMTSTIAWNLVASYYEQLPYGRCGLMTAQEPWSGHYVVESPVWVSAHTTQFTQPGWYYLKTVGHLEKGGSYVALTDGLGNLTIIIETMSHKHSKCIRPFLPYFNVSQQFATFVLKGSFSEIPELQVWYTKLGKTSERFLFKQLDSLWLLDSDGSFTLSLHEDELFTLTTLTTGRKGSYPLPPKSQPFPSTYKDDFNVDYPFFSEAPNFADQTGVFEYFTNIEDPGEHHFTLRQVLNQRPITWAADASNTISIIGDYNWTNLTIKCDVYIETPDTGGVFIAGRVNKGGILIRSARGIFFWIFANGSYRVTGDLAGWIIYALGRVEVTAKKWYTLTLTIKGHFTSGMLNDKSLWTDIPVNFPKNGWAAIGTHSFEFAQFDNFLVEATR
UniProt P09105, sequence (P09105 whole entry, looked up): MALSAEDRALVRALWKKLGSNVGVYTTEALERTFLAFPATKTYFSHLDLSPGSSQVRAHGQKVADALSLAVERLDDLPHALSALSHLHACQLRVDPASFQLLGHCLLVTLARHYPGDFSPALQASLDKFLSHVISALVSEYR
UniProt Q86VS8, sequence (Q86VS8 whole entry, looked up): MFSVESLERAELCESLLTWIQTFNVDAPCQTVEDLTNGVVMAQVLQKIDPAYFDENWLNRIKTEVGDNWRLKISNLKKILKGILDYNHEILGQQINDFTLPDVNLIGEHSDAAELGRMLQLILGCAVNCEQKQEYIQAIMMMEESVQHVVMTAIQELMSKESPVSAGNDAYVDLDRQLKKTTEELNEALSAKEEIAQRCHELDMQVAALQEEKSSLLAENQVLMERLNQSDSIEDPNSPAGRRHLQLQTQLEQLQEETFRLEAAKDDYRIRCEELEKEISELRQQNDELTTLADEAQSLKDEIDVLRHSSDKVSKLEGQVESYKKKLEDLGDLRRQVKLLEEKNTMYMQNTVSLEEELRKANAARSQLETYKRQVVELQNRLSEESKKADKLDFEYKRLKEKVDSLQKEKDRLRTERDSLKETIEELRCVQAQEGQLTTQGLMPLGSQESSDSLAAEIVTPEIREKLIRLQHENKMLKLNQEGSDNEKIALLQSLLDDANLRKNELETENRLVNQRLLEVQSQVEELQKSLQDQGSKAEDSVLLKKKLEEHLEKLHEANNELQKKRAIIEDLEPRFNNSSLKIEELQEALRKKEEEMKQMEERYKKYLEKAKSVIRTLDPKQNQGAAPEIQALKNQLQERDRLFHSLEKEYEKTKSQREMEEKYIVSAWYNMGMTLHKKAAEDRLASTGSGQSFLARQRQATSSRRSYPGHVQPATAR
UniProt P06280, sequence (P06280 whole entry, looked up): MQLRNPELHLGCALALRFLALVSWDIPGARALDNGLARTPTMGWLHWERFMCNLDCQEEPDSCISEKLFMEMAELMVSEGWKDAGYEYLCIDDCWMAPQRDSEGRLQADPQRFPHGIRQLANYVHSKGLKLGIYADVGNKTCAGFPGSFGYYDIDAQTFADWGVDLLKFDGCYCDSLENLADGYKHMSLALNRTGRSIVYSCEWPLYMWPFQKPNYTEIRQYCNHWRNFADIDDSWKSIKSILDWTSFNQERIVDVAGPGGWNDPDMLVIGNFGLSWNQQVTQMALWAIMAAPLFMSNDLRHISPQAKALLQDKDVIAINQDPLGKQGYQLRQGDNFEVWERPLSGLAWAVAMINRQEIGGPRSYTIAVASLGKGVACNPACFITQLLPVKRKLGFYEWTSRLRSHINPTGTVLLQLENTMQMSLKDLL
UniProt Q9UJ14, sequence (Q9UJ14 whole entry, looked up): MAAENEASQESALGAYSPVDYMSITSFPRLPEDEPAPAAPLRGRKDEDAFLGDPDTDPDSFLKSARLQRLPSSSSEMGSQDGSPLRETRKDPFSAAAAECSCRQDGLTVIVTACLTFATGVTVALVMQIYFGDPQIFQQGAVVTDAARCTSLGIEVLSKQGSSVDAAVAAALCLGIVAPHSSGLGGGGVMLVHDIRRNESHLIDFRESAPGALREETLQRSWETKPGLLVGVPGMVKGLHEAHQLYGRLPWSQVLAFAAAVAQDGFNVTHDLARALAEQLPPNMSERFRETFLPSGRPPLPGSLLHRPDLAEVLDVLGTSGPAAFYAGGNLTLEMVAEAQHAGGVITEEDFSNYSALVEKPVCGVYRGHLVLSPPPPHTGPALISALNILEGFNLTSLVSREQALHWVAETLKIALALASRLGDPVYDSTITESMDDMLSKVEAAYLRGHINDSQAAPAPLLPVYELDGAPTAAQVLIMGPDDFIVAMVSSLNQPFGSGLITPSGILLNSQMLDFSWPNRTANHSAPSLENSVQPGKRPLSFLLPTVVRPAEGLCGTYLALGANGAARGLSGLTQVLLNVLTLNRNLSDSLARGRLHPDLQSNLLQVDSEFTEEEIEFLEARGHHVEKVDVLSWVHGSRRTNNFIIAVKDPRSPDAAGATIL
UniProt P23327, sequence (P23327 whole entry, looked up): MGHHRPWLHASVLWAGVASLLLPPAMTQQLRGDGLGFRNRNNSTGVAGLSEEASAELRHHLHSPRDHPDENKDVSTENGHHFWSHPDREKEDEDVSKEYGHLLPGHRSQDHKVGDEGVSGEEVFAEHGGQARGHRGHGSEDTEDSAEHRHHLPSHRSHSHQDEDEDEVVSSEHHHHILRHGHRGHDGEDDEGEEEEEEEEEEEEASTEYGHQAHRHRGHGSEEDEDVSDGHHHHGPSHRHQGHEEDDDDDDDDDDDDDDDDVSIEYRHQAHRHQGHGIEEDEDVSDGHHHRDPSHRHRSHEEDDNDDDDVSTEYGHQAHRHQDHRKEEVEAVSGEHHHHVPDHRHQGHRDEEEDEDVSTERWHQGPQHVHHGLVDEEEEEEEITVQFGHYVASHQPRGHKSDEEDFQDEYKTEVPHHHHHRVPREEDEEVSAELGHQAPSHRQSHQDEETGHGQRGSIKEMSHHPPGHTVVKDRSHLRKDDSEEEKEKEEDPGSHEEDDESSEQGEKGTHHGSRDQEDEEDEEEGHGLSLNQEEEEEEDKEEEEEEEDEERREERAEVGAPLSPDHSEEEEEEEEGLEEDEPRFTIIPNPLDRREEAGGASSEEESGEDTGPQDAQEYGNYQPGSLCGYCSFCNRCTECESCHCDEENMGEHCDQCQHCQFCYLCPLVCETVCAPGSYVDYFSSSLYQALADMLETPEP
UniProt O76003, sequence (O76003 whole entry, looked up): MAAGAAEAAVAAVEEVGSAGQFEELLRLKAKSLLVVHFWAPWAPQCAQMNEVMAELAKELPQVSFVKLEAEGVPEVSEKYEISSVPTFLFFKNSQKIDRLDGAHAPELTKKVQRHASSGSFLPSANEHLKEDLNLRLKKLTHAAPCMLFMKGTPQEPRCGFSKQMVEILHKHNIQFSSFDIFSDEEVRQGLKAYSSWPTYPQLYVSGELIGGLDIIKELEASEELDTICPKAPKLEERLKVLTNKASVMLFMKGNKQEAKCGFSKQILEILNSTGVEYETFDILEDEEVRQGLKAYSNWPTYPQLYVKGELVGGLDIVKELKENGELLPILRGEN
UniProt Q9H0R4, sequence (Q9H0R4 whole entry, looked up): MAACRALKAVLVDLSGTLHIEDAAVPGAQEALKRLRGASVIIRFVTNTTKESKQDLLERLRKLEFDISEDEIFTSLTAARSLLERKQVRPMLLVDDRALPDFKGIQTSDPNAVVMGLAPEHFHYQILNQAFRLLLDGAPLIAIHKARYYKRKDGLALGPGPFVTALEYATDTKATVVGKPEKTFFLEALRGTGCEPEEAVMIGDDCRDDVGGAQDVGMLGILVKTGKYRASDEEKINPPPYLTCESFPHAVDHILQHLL

Row | Target | log2 fold change [1] | log2 fold change (filanesib) | log2 fold change (zotarolimus) | log2 fold change (idasanutlin) | log2 fold change (alisertib) | log2 fold change [2] | log2 fold change (gefitinib) | log2 fold change [3] | log2 fold change (lapatinib) | log2 fold change (pictilisib) | log2 fold change [4] | log2 fold change (crizotinib) | log2 fold change [5] | log2 fold change [6] | log2 fold change (duvelisib) | log2 fold change (gandotinib) | log2 fold change (tozasertib) | log2 fold change [7] | log2 fold change (doramapimod) | log2 fold change (ispinesib)
1 | HDHD2 (UniProt Q9H0R4) | 0.048 | -0.097 | -0.027 | 0.006 | -0.06 | -0.007 | 0.024 | 0.085 | -0.03 | -0.011 | -0.11 | -0.031 | -0.01 | 0.001 | -0.019 | 0 | -0.039 | -0.023 | -0.081 | 0.004
2 | GPKOW (UniProt Q92917) | -0.055 | -0.118 | 0.024 | -0.06 | 0.039 | -0.021 | 0.047 | 0.11 | -0.005 | -0.037 | 0.004 | -0.147 | 0.104 | -0.004 | 0.087 | -0.094 | -0.121 | 0.195 | -0.03 | -0.013
3 | HRC (UniProt P23327) | -0.089 | 0.019 | -0.032 | 0.035 | -0.059 | -0.008 | 0.035 | -0.007 | -0.039 | 0.017 | 0.027 | 0.096 | -0.342 (active) | 0.012 | 0.062 | 0.064 | -0.053 | -0.033 | -0.033 | 0.037
4 | GLA (UniProt P06280) | 0.033 | -0.048 | -0.003 | 0.06 | -0.089 | 0.018 | -0.011 | 0.01 | -0.026 | -0.06 | -0.033 | -0.205 | -0.019 | 0.018 | -0.027 | -0.066 | -0.03 | 0.034 | -0.036 | -0.148
5 | HNRNPF (UniProt P52597) | 0.059 | -0.03 | 0.046 | 0.073 | 0.03 | -0.036 | -0.034 | -0.026 | 0.008 | -0.088 | -0.016 | -0.152 | 0.047 | -0.004 | -0.061 | -0.07 | 0.071 | 0.119 | -0.03 | -0.092
6 | GALC (UniProt P54803) | 0.007 | -0.017 | -0.071 | -0.121 | 0.049 | 0.099 | -0.014 | 0.066 | 0.042 | 0.159 | 0.03 | -0.023 | 0.03 | -0.012 | -0.049 | 0.008 | 0.033 | 0 | -0.01 | -0.135
7 | GGT7 (UniProt Q9UJ14) | 0.044 | 0.081 | -0.03 | -0.039 | -0.07 | -0.098 | 0.055 | 0.05 | -0.062 | 0.143 | 0.035 | 0.013 | -0.128 | 0.013 | -0.045 | -0.03 | -0.049 | -0.091 | 0.023 | -0.032
8 | GLS (UniProt O94925) | 0.009 | 0.029 | 0.027 | -0.192 | 0.143 | 0.22 | 0.033 | -0.009 | -0.052 | 0.049 | 0.033 | 0.05 | 0.209 | -0.049 | 0.053 | -0.17 | 0.012 | 0.054 | -0.105 | 0.118
9 | HNRNPUL1 (UniProt Q9BUJ2) | 0.033 | 0.047 | -0.043 | 0.03 | 0.01 | 0.023 | -0.02 | 0.009 | 0.031 | 0.014 | 0.007 | -0.023 | -0.016 | 0.147 | -0.036 | 0.049 | 0.039 | 0.085 | -0.025 | -0.019
10 | GLRX3 (UniProt O76003) | 0.005 | -0.056 | 0.056 | -0.001 | -0.063 | 0.012 | -0.009 | -0.018 | 0.062 | -0.003 | 0.03 | 0.098 | 0.06 | -0.068 | 0.043 | -0.094 | 0.077 | 0.041 | -0.075 | 0.068
11 | GPAT4 (UniProt Q86UL3) | -0.034 | -0.024 | 0.055 | -0.093 | 0.01 | 0.188 | 0.006 | -0.046 | -0.031 | 0.036 | 0.15 | 0.287 (active) | 0.066 | -0.071 | 0.017 | -0.009 | 0.063 | 0.061 | -0.063 | 0.194
12 | GDPD1 (UniProt Q8N9F7) | 0.353 (active) | 0.056 | 0.13 | 0.156 | -0.068 | 0.208 | 0.067 | 0.021 | 0.04 | 0.085 | 0.086 | 0.035 | 0.074 | -0.057 | 0.023 | 0.012 | 0.043 | -0.033 | 0.078 | 0.353 (active)
13 | HOOK3 (UniProt Q86VS8) | -0.074 | -0.108 | 0.001 | 0.036 | 0.07 | 0.014 | -0.006 | 0.018 | 0.032 | -0.021 | -0.042 | -0.123 | -0.05 | 0.036 | 0.05 | -0.067 | 0.037 | 0.033 | 0.019 | -0.199
14 | HSD17B12 (UniProt Q53GQ0) | 0.069 | -0.013 | 0.03 | -0.169 | 0.003 | 0.135 | 0.103 | 0.045 | 0.369 (active) | 0.102 | 0.046 | 0.191 | 0.012 | -0.061 | 0.063 | 0.371 (active) | -0.018 | 0.055 | -0.009 | 0.243
15 | HMOX2 (UniProt P30519) | 0.444 (active) | 0.085 | 0.027 | 0.148 | -0.03 | 0.036 | 0.006 | -0.041 | -0.045 | -0.04 | 0.07 | -0.03 | 0.022 | 0.008 | 0.011 | 0.017 | -0.007 | 0.041 | 0.062 | -0.028
16 | HBQ1 (UniProt P09105) | -0.034 | -0.027 | 0.051 | -0.023 | -0.115 | -0.05 | 0.033 | 0.091 | 0.001 | -0.012 | -0.017 | 0.037 | 0.065 | -0.148 | 0.129 | -0.002 | 0.015 | -0.023 | -0.003 | 0.092
